Among the data in PubChem BioAssay AID1069 (NMMLSC, 2008) are side scatter shift values, retold here.

Structures are written as SMILES. Active and inactive are the calls of the source.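 Rule for the calls: active = high combined rank on largest and smallest cell-count-weighted shift across three tests, rank score above 45, floors 50 and 25 (some results past the limit were not filed as active); inactive = the rest.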

The assay can be described thus: activators of LNCaP cell differentiation, retest, confirmation, side scatter shift, flow cytometry (AID 1069).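 Note: LNCaP human prostate cancer cells in low-serum medium with charcoal-stripped FBS; percent of cells with raised granularity gated so DMSO controls show 10%.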 Conditions: 4 d, stronger effect = higher value. A general note: A flow cytometer gives signals particle by particle.

For the compound `CN1CCN(CCCNC(=O)c2cc3c(-c4ccc(Cl)cc4)nn(C)c3s2)CC1`, the side scatter shift (at 100 µM) is 14.3% (active) and the side scatter shift (side scatter shift, at 10 µM) amounted to 57%.

As to `CCCCn1c2c(c3ccccc31)CCc1nonc1-2`, the side scatter shift by setting is: (at 100 µM) 20.1% (inactive); (side scatter shift, at 10 µM) 2.8%.

For `Cc1ccccc1-c1nc(CN2CCC(C(=O)N3CCC(C(N)=O)CC3)CC2)c(C)o1`, the side scatter shift by setting is: (at 100 µM) 12% (inactive); (side scatter shift, at 10 µM) 10.9%.

Consider `O=C(Nc1ccc2oc(Cc3ccc(Cl)cc3)nc2c1)c1cccnc1`, for which the side scatter shift is, setting by setting: (at 100 µM) 17.6% (inactive); (side scatter shift, at 10 µM) 6.7%.

Consider `N#CC(C(=O)c1ccco1)c1ccccn1` (stereo unspecified), for which the side scatter shift by setting is: (at 100 µM) 2.5% (inactive); (side scatter shift, at 10 µM) 10.3%.

Consider `CCn1c(SCC(=O)Nc2ccccc2F)nc2c(c1=O)SC(C)C2` (stereo unspecified), for which the side scatter shift was 8% (inactive) (at 100 µM) and 0.85% (side scatter shift, at 10 µM).

On to `O=C(NCCCN1CCN(c2ccccc2F)CC1)C1CCC(=O)N1C1CCCCC1` (stereo unspecified), for which the side scatter shift runs as follows: (at 100 µM) 8% (inactive); (side scatter shift, at 10 µM) 4.05%.

Regarding `Cc1ccc(-n2c(SCC(=O)Nc3nccs3)nc3c(c2=O)SCC3)cc1`, the side scatter shift by setting is: (at 100 µM) 16.9% (inactive); (side scatter shift, at 10 µM) 9.7%.

Turning to `CCN1CCCC1CNC(=O)C1CCN(Cc2nc(-c3cccc(Br)c3)oc2C)CC1` (stereo unspecified), the side scatter shift was 6.3% (active) (at 100 µM) and 60.2% (side scatter shift, at 10 µM).

`COC(=O)c1[nH]c2c(c1C)C(=O)CCC2`: the side scatter shift is 7.2% (inactive) (at 100 µM) and 3.6% (side scatter shift, at 10 µM).

Turning to `CCOc1nc(-c2ccccc2O)nc2ccccc12`, the side scatter shift (at 100 µM) is 13.5% (inactive) and the side scatter shift (side scatter shift, at 10 µM) was determined as 8.8%.

Take `CCOC(=O)c1sc2ncnc(N3CCN(c4ccc(OC)cc4)CC3)c2c1C`: the side scatter shift is 25% (inactive) (at 100 µM) and 9.55% (side scatter shift, at 10 µM).

For the compound `CCOC(=O)N1CCN(C(=O)C2CCN(Cc3nc(-c4ccccc4C)oc3C)CC2)CC1`, the side scatter shift by setting is: (at 100 µM) 30.6% (inactive); (side scatter shift, at 10 µM) 5.15%.

As for `CC1(C)CC(=O)c2cc(OCC(=O)NCCCN3CCN(c4ccccc4F)CC3)ccc2O1`, the side scatter shift reads like this: (at 100 µM) 27.3% (inactive); (side scatter shift, at 10 µM) 6.5%.

`Cn1nc(-c2ccc(Cl)cc2)c2cc(C(=O)NCCN3CCOCC3)sc21`: the side scatter shift is 30% (inactive) (at 100 µM) and 5.2% (side scatter shift, at 10 µM).

For `COc1ccc2cc3c(N)nn(C(=O)Cc4ccccc4OC)c3nc2c1`, the side scatter shift by setting is: (at 100 µM) 20% (inactive); (side scatter shift, at 10 µM) 8.05%.

`CCSc1nnc(Cn2c(=O)sc3ccccc32)n1-c1ccccc1C`: the side scatter shift was 20.5% (inactive) (at 100 µM) and 9.7% (side scatter shift, at 10 µM).

Regarding `Cc1sc(CO)c(Sc2ccccc2)c1C(=O)O`, the side scatter shift (at 100 µM) is 3.4% (inactive) and the side scatter shift (side scatter shift, at 10 µM) was determined as 2.85%.
